These results are taken from the supplement of paper PMC12350171.

Structures are written as SMILES. Structures can show the parent of a compound that is named as a salt. Values without a mark were called inactive.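 The calls were made as follows: active = AUC significantly below DMSO controls by Student t-fit with adjusted P under 0.01; inactive = not significantly reduced.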

This assay deals with Yersinia pseudotuberculosis. Briefly: growth AUC normalised to DMSO control (fraction of control); higher = less growth inhibition, active = hit call of the paper. The note with it: 20 µM. Put shortly:
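Pathogens passaged twice anaerobically were inoculated at a starting OD578 of 0.01 into pre-reduced mGAM plates with drug at 20 μM and 1% DMSO, sealed with breathable membranes. Haemophilus parainfluenzae medium was supplemented with hemin and NAD. OD578 was read hourly for 24 h, with three biological replicates. Growth-curve AUC was computed by the trapezoidal rule up to the exponential-to-stationary transition and normalised to DMSO controls on the same plate.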
`Cc1ccc(S(=O)(=O)NC(=O)NN2CC3CCCC3C2)cc1` (stereo not given) [Gliclazide]: the “growth AUC normalised to DMSO control” value was 0.987.
The value for `O=c1[nH]cc(F)c(=O)[nH]1` [5-fluorouracil] was 0.927.
Take `COC(=O)C1=C(C)NC(C)=C(C(=O)OC)C1c1ccccc1[N+](=O)[O-]` [Nifedipine]: the “growth AUC normalised to DMSO control” value is 1.
The value for `COc1ccc(CN(CCN(C)C)c2ccccn2)cc1` [Pyrilamine maleate] was 1.01; that for `Cc1c(Cl)cccc1Nc1ccccc1C(=O)O` [Tolfenamic acid] was 0.963.
The same measure for `C[C@@](Cc1ccc(O)c(O)c1)(NN)C(=O)O` [Carbidopa]: 0.972; for `CCN(CC)CCCC(C)Nc1ccnc2cc(Cl)ccc12` (stereo not given) [Chloroquine diphosphate]: 1.01; for `c1ccc(-c2ccc(C(c3ccccc3)n3ccnc3)cc2)cc1` (stereo not given) [Bifonazole]: 1.02.
The value for `C[C@H](CS)C(=O)N1CCC[C@H]1C(=O)O` [Captopril] was 1.01; that for `Nc1ccc(C(=O)NCC(=O)O)cc1` [Aminohippuric acid] was 0.997.
As for `CC(C(=O)O)c1ccc(N2Cc3ccccc3C2=O)cc1` (stereo not given) [Indoprofen], the “growth AUC normalised to DMSO control” value is 1.01.
The value for `CO[C@@]1(NC(=O)Cc2cccs2)C(=O)N2C(C(=O)O)=C(COC(N)=O)CS[C@@H]21` [Cefoxitin sodium salt] was 0.0451 (active); that for `CN1CCN(CCCN2c3ccccc3Sc3ccc(C(F)(F)F)cc32)CC1` [Trifluoperazine dihydrochloride] was 1.04.
With `CN(C)CCOc1ccc(/C(=C(/CCCl)c2ccccc2)c2ccccc2)cc1` [Toremifene], the “growth AUC normalised to DMSO control” value is 1.06.
The same measure for `O=C1Nc2ccc(Cl)cc2[C@@](C#CC2CC2)(C(F)(F)F)O1` [Efavirenz]: 0.999; for `CO[C@@H]1[C@@H](O[C@@H]2O[C@H](C)[C@@H](O[C@H]3C[C@@](C)(O)[C@@H](OC(=O)CC(C)C)[C@H](C)O3)[C@H](N(C)C)[C@H]2O)[C@@H](CC=O)C[C@@H](C)[C@@H](O)/C=C/C=C/C[C@@H](C)OC(=O)C[C@H]1OC(C)=O` [Josamycin]: 0.971.
The value for `O=C(NCCNCC(O)COc1ccc(O)cc1)N1CCOCC1` (stereo not given) [Xamoterol hemifumarate] was 0.993; that for `CCN(CC)CCCC(C)Nc1c2ccc(Cl)cc2nc2ccc(OC)cc12` (stereo not given) [Quinacrine dihydrochloride hydrate] was 0.996.
The same measure for `C[C@H]1C[C@H]2[C@@H]3CCC4=CC(=O)C=C[C@]4(C)[C@@]3(F)[C@@H](O)C[C@]2(C)[C@@]1(O)C(=O)CO` [Betamethasone]: 0.988; for `CCCCC(CC)CNC(=N)NC(=N)NCCCCCCNC(=N)NC(=N)NCC(CC)CCCC` (stereo not given) [Alexidine dihydrochloride]: 0.731 (active); for `COc1ccc(C(=O)NCc2cccnc2)cc1C(=O)NCc1cccnc1` [Picotamide monohydrate]: 0.984.
Take `C[C@@H](c1ncncc1F)[C@](O)(Cn1cncn1)c1ccc(F)cc1F` [Voriconazole]: the “growth AUC normalised to DMSO control” value is 1.
For `NCC[C@H](O)C(=O)N[C@@H]1C[C@H](N)[C@@H](O[C@H]2O[C@H](CN)[C@@H](O)[C@H](O)[C@H]2O)[C@H](O)[C@H]1O[C@H]1O[C@H](CO)[C@@H](O)[C@H](N)[C@H]1O` [Amikacin hydrate], the “growth AUC normalised to DMSO control” value is 0.122 (active).
Turning to `CO[C@H]1/C=C/O[C@@]2(C)Oc3c(C)c(O)c4c(O)c(c(/C=N/N5CCN(C)CC5)c(O)c4c3C2=O)NC(=O)/C(C)=C\C=C\[C@H](C)[C@H](O)[C@@H](C)[C@@H](O)[C@@H](C)[C@H](OC(C)=O)[C@@H]1C` [Rifampicin], the “growth AUC normalised to DMSO control” value was 0.0362 (active).
For the compound `CC(C)NCC(O)COc1cccc2[nH]ccc12` (stereo not given) [Pindolol], the “growth AUC normalised to DMSO control” value was 0.978.
As for `NCCCC[C@H](N[C@@H](CCc1ccccc1)C(=O)O)C(=O)N1CCC[C@H]1C(=O)O` [Lisinopril], the “growth AUC normalised to DMSO control” value is 1.01.
The same measure for `Cc1cccc(Nc2ccccc2C(=O)O)c1C` [Mefenamic acid]: 1; for `CN(C)CCC(c1ccccc1)c1ccccn1` (stereo not given) [Pheniramine maleate]: 1.01; for `COc1cc(-c2ccc(=O)[nH]n2)ccc1OC(F)F` [Zardaverine]: 0.998.
For `CCOc1ccc2c(c1)C(C)=CC(C)(C)N2` [Ethoxyquin], the “growth AUC normalised to DMSO control” value was 0.986.
